Screening data (PubChem)
D3 ag = D3 dopamine receptor (human) agonism | D3R DiscoveRx beta-arrestin cells, luminescence, 90 min | max activation, % | 410,000 tested, 0.58% active | AID 652048; in the data active means max activation above about 30%; further: 0% is about no effect
Target sequence (P35462 whole entry, looked up): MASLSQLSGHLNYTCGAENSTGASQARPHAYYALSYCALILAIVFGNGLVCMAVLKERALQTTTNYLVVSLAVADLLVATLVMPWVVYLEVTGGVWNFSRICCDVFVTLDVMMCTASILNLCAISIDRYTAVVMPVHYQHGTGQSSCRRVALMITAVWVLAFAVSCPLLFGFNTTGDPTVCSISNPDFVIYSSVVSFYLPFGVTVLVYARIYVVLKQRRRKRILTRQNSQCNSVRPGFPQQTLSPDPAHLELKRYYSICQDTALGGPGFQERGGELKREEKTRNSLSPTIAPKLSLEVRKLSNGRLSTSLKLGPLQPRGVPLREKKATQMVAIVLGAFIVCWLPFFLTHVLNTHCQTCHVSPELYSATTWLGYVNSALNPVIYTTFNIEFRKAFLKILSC
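Agonist mode: compounds and dopamine controls were applied to plated cells for 90 min at 37 degrees C after an overnight attachment at 1500 cells/well. Luminescent read-out followed 30 - 60 minutes at room temperature with DiscoveRx detection reagent.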
HepG2 tox = HepG2 cytotoxicity, counter-screen for TGF-b inhibitors. HepG2 CAGA-GFP viability, ATP luminescence, 18 h. Potency, µM (top dose mostly 46.1 µM), without a hit: at the highest dose activity change, negative = cytotoxicity, usual class: cytotoxic. 410,000 tested, 0.76% active. AID 588856; further: potency means the concentration at half of the fitted maximal effect
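CellTiter-Glo luminescence gave cytotoxicity after 18 hours at 37 degrees C. The cells were HepG2 CAGA-GFP in 1% FBS DMEM, stimulated with 500 pg/mL TGF-beta after compound addition. %Activity was normalised to no-cell wells (complete cell-killing) and DMSO (no toxicity), and curves were fitted and classified.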
TGFb inhibitor = inhibitors of TGF-b signaling. Potency, µM (series often up to 46.1 µM), for the others: at the top dose activity, negative = inhibition, most hits filed as inhibitors. 410,000 tested, 1.2% active. HepG2 CAGA-GFP TGF-b/SMAD3 reporter, GFP fluorescence, 18 h; TGF-beta stimulated, 500 pg/mL final; further: potency means the concentration at half of the fitted maximal effect; on the % scale 0 is the no-effect control and ±100 the full control effect; nearly all actives have a fitted effect of over 65% in size
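TGF-beta reporter screen: HEPG2 CAGA-GFP, 1% FBS, 500 pg/mL TGF-beta final, 18 h; per-cell GFP summed per well; curves fitted and categorized by class.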
D3 antag = antagonists of human D3 dopamine receptor; P35462; D3R cells, DiscoveRx beta-arrestin luminescence, antagonist mode; stronger effect = lower value; max response, negative = inhibition, %; 360,000 tested, 2.5% active; AID 652054; in the data active means max response below about -50%; inconclusive means no clear call, values can overlap the other calls; further: on the % scale 0 is the no-effect control and ±100 the full control effect
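Cells expressing the human receptor were seeded at 1500 cells/well, incubated overnight at 37 degrees C in 5% CO2, then exposed to library compounds with dopamine controls for 90 minutes at 37 degrees C before luminescent detection.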
ATXN viability = cell viability loss in ATXN counter-screen; S2 cells (HEK-293 line with an ATXN2-luciferase reporter) viability, CellTiter-Fluor protease fluorescence, 24 h; Potency, µM (doses to about 56.7 µM), most hits filed as cytotoxic; 400,000 tested, 0.49% active; further: potency means the concentration at half of the fitted maximal effect; nearly all actives have a fitted effect of over 40% in size
ATXN2 expr inh = reduces ATXN2 reporter expression in HEK-293 cells; HEK-293 ATXN2-luciferase reporter, luminescence, 24 h; Potency, µM (top dose mostly 57 µM), for the others: at the highest dose activity change, negative = inhibition, usual class: inhibitors; 360,000 tested, 0.72% active; further: potency means the concentration at half of the fitted maximal effect; on the % scale 0 is the no-effect control and ±100 the full control effect; nearly all actives have a fitted effect of over 55% in size
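qHTS (up to 57 uM final) was run with 24 h compound exposure of reporter cells at 37 °C. Each well was multiplexed: SteadyGlo luminescence measured ATXN2-luciferase expression after a fluorogenic Gly-Phe-AFC viability readout (25 uM final).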
* marks the source's active call; other numbers are inactive results; i = inactive; ? = inconclusive; nt = no result shown. Shown are actives, neighbours in structure and some others; about 4.8% of the full set was active somewhere. Unless noted, the call rests on the fitted dose curve; in most records, active means well fitted curve in the direction sought with a large enough effect; inconclusive means small, poorly fitted or top-dose-only effect, or another doubt; inactive means no such curve, though single readings can be large; an effect the other way counts as inactive or inconclusive.

SMILES	D3 ag	HepG2 tox	TGFb inhibitor	D3 antag	ATXN viability	ATXN2 expr inh
CCCn1c(NC(=O)c2cccc(S(=O)(=O)N3CCCC3)c2)nc2ccccc21	2.6	-43.7%	14.1µM*	-6.9	?	15.8µM*
O=C(NCc1ccccc1F)C1CCCN(C(=O)N2CCOc3ccccc32)C1 (configuration not stated)	-5.1	-18.0%	-25.7%	nt	nt	nt
COc1ccc(S(=O)(=O)c2c(SC)nn(CC(=O)Nc3ccc(C)c(Cl)c3)c2N)cc1	-12.5	5.5%	7.08µM*	nt	?	?
COc1cc(OC)cc(N2C(=O)N(Cc3ccc(C(C)(C)C)cc3)c3ccccc3S2(=O)=O)c1	-3.0	4.3%	-0.6%	nt	i	11.8%
CCO[C@@H]1OC(C(=O)O)=C[C@H](C2CCCCC2)[C@H]1CCCO	34.7*	-9.8%	3.0%	16.2	i	5.9%
CC(=O)C[C@H]1c2ccccc2S(=O)(=O)N1C1CCCC1	-26.6	2.6%	?	-167.8*	i	0.7%
Cc1cc(C)cc(NC(=O)CNC(c2ccccc2)c2ccccc2)c1	-11.0	0.9%	-28.9%	2.2	i	-34.2%
c1ccc(-c2noc(-c3ccncc3)n2)nc1	8.7	10µM*	12.7%	7.2	i	-31.8%
NC(Cc1ccc(C(F)(F)F)cc1)c1csc(Nc2nccc(C(F)(F)F)n2)n1 (configuration not stated)	1.7	-104.9%	?	30.7	i	?
CN1N=C(N)c2cn(C3OC(COP(=O)(O)O)C(O)C3O)c3ncnc1c23 (configuration not stated)	2.2	-40.8%	0.282µM*	-4.4	i	16.5%
c1ccc(CCNc2nc3ccccc3n3nnnc23)cc1	2.8	5.5%	27.1%	52.2	i	15.4%
COc1ccc(Cl)cc1N1CCN(CCNC(=O)Nc2ccccc2C)CC1	-17.4	-48.0%	?	-131.1*	?	?
CCCCCc1cc(=O)[nH]c(=S)[nH]1	3.6	-6.9%	-7.7%	19.0	i	nt
O=S1(=O)CCOC[C@H](CC2CCCCC2)N1Cc1ccccc1F	2.6	-13.4%	?	-2.3	?	-9.6%
O=C(NCc1ccccc1)C1Cc2c(-c3cccc(F)c3)ccnc2O1 (configuration not stated)	-8.4	-11.8%	?	-50.2*	i	1.6%
O=C(NNC1=C(C(=O)C(F)(F)F)CCC1)c1ccc(Cl)cc1	10.9	10µM*	11.2µM*	46.6	?	?
CCOc1ccccc1N1CCN(Cc2cnc(-c3ccccc3)[nH]2)CC1	-16.4	-40.8%	4.4%	-94.0*	?	-30.1%
COC1=C(C)C(=O)C2=C(C1=O)C1C3CC4=C(C(=O)C(OC)=C(C)C4=O)C(CNC(=O)C(C)=O)N3C(C#N)C(C2)N1C (configuration not stated)	-20.5	7.08µM*	0.141µM*	-56.8*	0.15µM*	?
CCOc1cc(/C=N/NC(N)=S)cc(Br)c1OCc1ccccc1C	1.4	-51.9%	-23.0%	-15.5	?	?
COc1ccc(CN2C(=O)C(CC(=O)NCCCCc3ccccc3)CC(C(=O)N(C(C)C)C(C)C)=C2C)cc1 (configuration not stated)	-0.5	-15.3%	?	-2.2	?	?
O=C(Nc1ccccc1)N1CCN(Cc2ccc(Cl)cc2)CC1	-4.3	-4.5%	0.9%	9.9	?	nt
Cc1ccc(Nc2nc(Cl)c(C=O)s2)cc1Cl	-0.3	2.1%	4.7%	0.9	nt	8.0%
CSc1cccc(NC(=O)C(=O)NCc2ccccc2)c1	-2.6	9.4%	-9.3%	4.4	i	-16.7%
CC1(Cc2ccccc2OC(F)(F)F)C(=O)Nc2c(Cl)ccc(Cl)c21 (configuration not stated)	-14.7	-94.0%	14.1µM*	-2.2	?	0.0%
Cn1c(=O)c(C(=O)CCl)c(N)n(CC2CC2)c1=O	34.5*	-8.4%	5.2%	0.0	i	1.7%
CCn1c(-c2ccccc2F)nc2cc(C(=O)NCc3ccc(C)o3)cc(NC(C)=O)c21	nt	nt	nt	nt	i	nt
COc1ccc(C2CC(c3cccs3)=NN2C(=O)CCl)cc1OC (configuration not stated)	-0.3	7.08µM*	10µM*	?	11.2µM*	12.6µM*
CC(C)(C)C1CCC(OCC(O)CN2CCCC2)CC1 (configuration not stated)	-8.5	-3.0%	3.5%	2.6	i	-3.4%
C=CC[C@@H](CC(=O)N(CCO)Cc1ccccc1)C(=O)N[C@@H](COC(=O)[C@@H](CC=C)CC(=O)OC(C)(C)C)Cc1c[nH]c2ccccc12	0.0	-37.5%	?	17.4	20µM*	35.5µM*
Nc1cc(C(=O)O)c(N)c2c1C(=O)c1ccccc1C2=O	-7.9	-10.9%	?	-55.0*	14.1µM*	?
